# Reference: the supplement of paper PMC8728848
# The entries come from a sample that favours the strongest signals as a whole.
# B1: PX9961J-bvu-499-24-499 (Bacteroides vulgatus) (protein)
# chain: LNTDPSTAVPSDDAIKNIDDAQVALNGIYRLASAHSYYGDNYLYYADCRGEDVQARINKGAGRRVSPYYFFDVTADDNFNITLVWNQPYKVIHQANSLIEKLDAGNAGNARPEEVARIKSEALAMRGLALFDLTRLFGMPYTLDNGASLGVPIEIQTTLEDHAPERNTVAQCYEQVLKDLNDALGGLTKEKHDAYMNYWSVKALLSRVYLYMNDNENALKCAEEVINDNGGIYRLFTHDEYPSVWGKDFNSESLFEFYFTMSEPSGGSGGEGAPMVYADNVKDWNNLILTKAYLDLLNEDPEDVRHVFPHLPENAVADTLPVAAKGQPKYLIKYPGKSGSVTDAVSTVNPQDNDLCILRLSEVYLNAAEAAFKIGNTEKALTYLNAIVTRANPAKSVTSADLSLERILKERRKELVGEGHAFFDYMRNGKSVDRSGGWHLTMPEDARVIAPSDPRVALPIPQTEIDANPNIVQNPR
# Legend:
# Test in all cases: glycan array binding signal (z-score within array); higher = stronger binding
# Conditions in all cases: glycan notation: IUPAC condensed, linker removed
# [1] = target: Fuc(a1-2)Gal(b1-3)GlcNAc(b1-3)[Neu5Ac(a2-6)Gal(b1-4)GlcNAc(b1-6)]Gal(b1-4)Glc
# Summary of the method: (§1)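 The binding signal is a Z-score computed within each array. Data were drawn from 3228 arrays in the Consortium for Functional Glycomics database, restricted to those with a known protein sequence. Scores were averaged over arrays of the same protein sequence at different concentrations or buffers, and over linkers, and negative values can be taken as non-binding.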
# [2] = target: Fuc(a1-3)[Gal(b1-4)]GlcNAc(b1-6)GalNAc
# Summary of the method: as §1
# Gal(a1-2)Gal = target: Gal(a1-2)Gal
# Summary of the method: as §1
# [3] = target: Gal(a1-3)Gal(b1-3)GlcNAc(b1-6)GalNAc
# Summary of the method: as §1
# [4] = target: Gal(a1-3)Gal(b1-3)[Fuc(a1-4)]GlcNAc(b1-2)Man(a1-3)[Gal(a1-3)Gal(b1-3)[Fuc(a1-4)]GlcNAc(b1-2)Man(a1-6)]Man(b1-4)GlcNAc(b1-4)GlcNAc
# Summary of the method: as §1
# [5] = target: Gal(a1-3)[Gal(a1-4)]Gal(b1-4)GlcNAc
# Summary of the method: as §1
# Gal(a1-4)Gal(b1-4)Glc = target: Gal(a1-4)Gal(b1-4)Glc
# Summary of the method: as §1
# [6] = target: Gal(b1-3)GlcNAc(b1-2)Man(a1-3)[GlcNAc(b1-4)][Gal(b1-3)GlcNAc(b1-2)Man(a1-6)]Man(b1-4)GlcNAc(b1-4)GlcNAc
# Summary of the method: as §1
# Gal(b1-3)GlcNAc6S = target: Gal(b1-3)GlcNAc6S
# Summary of the method: as §1
# [7] = target: Gal(b1-4)GlcNAc(b1-3)Gal(b1-4)GlcNAc(b1-2)[Gal(b1-4)GlcNAc(b1-3)Gal(b1-4)GlcNAc(b1-6)]Man(a1-6)[Gal(b1-4)GlcNAc(b1-3)Gal(b1-4)GlcNAc(b1-2)Man(a1-3)]Man(b1-4)GlcNAc(b1-4)[Fuc(a1-6)]GlcNAc
# Summary of the method: as §1
# [8] = target: Gal(b1-4)GlcNAc(b1-3)Gal(b1-4)GlcNAc(b1-3)Gal(b1-4)GlcNAc(b1-2)[Gal(b1-4)GlcNAc(b1-3)Gal(b1-4)GlcNAc(b1-3)Gal(b1-4)GlcNAc(b1-6)]Man(a1-6)[Gal(b1-4)GlcNAc(b1-3)Gal(b1-4)GlcNAc(b1-3)Gal(b1-4)GlcNAc(b1-2)Man(a1-3)]Man(b1-4)GlcNAc(b1-4)[Fuc(a1-6)]GlcNAc
# Summary of the method: as §1
# [9] = target: Gal(b1-4)GlcNAc(b1-3)Gal(b1-4)GlcNAc(b1-3)Gal(b1-4)GlcNAc(b1-3)Gal(b1-4)GlcNAc(b1-3)Gal(b1-4)GlcNAc(b1-2)Man(a1-3)[Gal(b1-4)GlcNAc(b1-3)Gal(b1-4)GlcNAc(b1-3)Gal(b1-4)GlcNAc(b1-3)Gal(b1-4)GlcNAc(b1-3)Gal(b1-4)GlcNAc(b1-2)Man(a1-6)]Man(b1-4)GlcNAc(b1-4)GlcNAc
# Summary of the method: as §1
# [10] = target: Gal(b1-4)GlcNAc(b1-3)Gal(b1-4)GlcNAc(b1-3)Gal(b1-4)GlcNAc(b1-3)Gal(b1-4)GlcNAc(b1-3)Gal(b1-4)GlcNAc(b1-2)Man(a1-3)[Gal(b1-4)GlcNAc(b1-3)Gal(b1-4)GlcNAc(b1-3)Gal(b1-4)GlcNAc(b1-3)Gal(b1-4)GlcNAc(b1-3)Gal(b1-4)GlcNAc(b1-2)Man(a1-6)]Man(b1-4)GlcNAc(b1-4)[Fuc(a1-6)]GlcNAc
# Summary of the method: as §1
# [11] = target: Gal(b1-4)GlcNAc(b1-3)Gal(b1-4)GlcNAc(b1-3)Gal(b1-4)GlcNAc(b1-3)Gal(b1-4)GlcNAc(b1-3)Gal(b1-4)GlcNAc(b1-3)Gal(b1-4)GlcNAc(b1-2)Man(a1-3)[Gal(b1-4)GlcNAc(b1-3)Gal(b1-4)GlcNAc(b1-3)Gal(b1-4)GlcNAc(b1-3)Gal(b1-4)GlcNAc(b1-3)Gal(b1-4)GlcNAc(b1-3)Gal(b1-4)GlcNAc(b1-2)Man(a1-6)]Man(b1-4)GlcNAc(b1-4)GlcNAc
# Summary of the method: as §1
# [12] = target: Gal(b1-4)GlcNAc(b1-3)[Gal(b1-4)GlcNAc(b1-6)]Gal(b1-4)GlcNAc
# Summary of the method: as §1
# Gal(b1-4)GlcNAc6P = target: Gal(b1-4)GlcNAc6P
# Summary of the method: as §1
# Gal6P(b1-4)GlcNAc = target: Gal6P(b1-4)GlcNAc
# Summary of the method: as §1
# GalNAc(a1-3)Gal = target: GalNAc(a1-3)Gal
# Summary of the method: as §1
# GalNAc(b1-3)GlcNAc = target: GalNAc(b1-3)GlcNAc
# Summary of the method: as §1
# GalNAc6S(b1-4)GlcNAc = target: GalNAc6S(b1-4)GlcNAc
# Summary of the method: as §1
# GlcA(b1-6)Gal = target: GlcA(b1-6)Gal
# Summary of the method: as §1
# [13] = target: GlcNAc(a1-4)Gal(b1-4)GlcNAc(b1-3)Gal(b1-4)Glc
# Summary of the method: as §1
# [14] = target: GlcNAc(b1-2)Man(a1-3)[GlcNAc(b1-4)][GlcNAc(b1-2)Man(a1-6)]Man(b1-4)GlcNAc(b1-4)[Fuc(a1-6)]GlcNAc
# Summary of the method: as §1
# GlcNAc(b1-3)Gal = target: GlcNAc(b1-3)Gal
# Summary of the method: as §1
# [15] = target: GlcNAc(b1-3)Gal(b1-4)GlcNAc(b1-3)Gal(b1-4)GlcNAc(b1-3)Gal(b1-4)GlcNAc(b1-3)Gal(b1-4)GlcNAc(b1-2)Man(a1-3)[GlcNAc(b1-3)Gal(b1-4)GlcNAc(b1-3)Gal(b1-4)GlcNAc(b1-3)Gal(b1-4)GlcNAc(b1-3)Gal(b1-4)GlcNAc(b1-2)Man(a1-6)]Man(b1-4)GlcNAc(b1-4)[Fuc(a1-6)]GlcNAc
# Summary of the method: as §1
# [16] = target: GlcNAc(b1-3)Gal(b1-4)GlcNAc(b1-3)GalNAc
# Summary of the method: as §1
# [17] = target: Man(a1-3)[Man(a1-6)]Man(a1-6)[Man(a1-3)]Man(b1-4)GlcNAc(b1-4)GlcNAc
# Summary of the method: as §1
# [18] = target: Neu5Ac(a2-3)Gal(b1-3)GlcNAc(b1-3)GalNAc
# Summary of the method: as §1
# [19] = target: Neu5Ac(a2-3)Gal(b1-3)[Fuc(a1-4)]GlcNAc(b1-3)Gal(b1-4)[Fuc(a1-3)]GlcNAc
# Summary of the method: as §1
# [20] = target: Neu5Ac(a2-3)Gal(b1-3)]Neu5Ac(a2-3)Gal(b1-4)]GlcNAc
# Summary of the method: as §1
# [21] = target: Neu5Ac(a2-3)Gal(b1-4)GlcNAc(b1-2)[Neu5Ac(a2-3)Gal(b1-4)GlcNAc(b1-4)]Man(a1-3)[GlcNAc(b1-4)][Neu5Ac(a2-3)Gal(b1-4)GlcNAc(b1-2)[Neu5Ac(a2-3)Gal(b1-4)GlcNAc(b1-6)]Man(a1-6)]Man(b1-4)GlcNAc(b1-4)GlcNAc
# Summary of the method: as §1
# [22] = target: Neu5Ac(a2-3)Gal(b1-4)[Fuc(a1-3)]GlcNAc(b1-6)[Gal(b1-3)]GalNAc
# Summary of the method: as §1
# [23] = target: Neu5Ac(a2-3)[GalNAc(b1-4)]Gal(b1-4)GlcNAc(b1-3)GalNAc
# Summary of the method: as §1
# [24] = target: Neu5Ac(a2-6)Gal(b1-4)GlcNAc(b1-2)Man(a1-3)Man(b1-4)GlcNAc(b1-4)GlcNAc
# Summary of the method: as §1
# [25] = target: Neu5Ac(a2-6)Gal(b1-4)GlcNAc(b1-3)[Neu5Ac(a2-6)Gal(b1-4)GlcNAc(b1-6)]GalNAc
# Summary of the method: as §1
# [26] = target: Neu5Ac(a2-8)Neu5Gc(a2-3)Gal(b1-4)GlcNAc
# Summary of the method: as §1
# [27] = target: Neu5Ac9Ac(a2-3)Gal(b1-4)GlcNAc
# Summary of the method: as §1
binder,measurement,setting,value
B1,glycan array binding signal (z-score),[1],-0.281
same,glycan array binding signal (z-score),[2],-0.674
same,glycan array binding signal (z-score),Gal(a1-2)Gal,-0.036
same,glycan array binding signal (z-score),[3],1.19
same,glycan array binding signal (z-score),[4],2.95
same,glycan array binding signal (z-score),[5],3.12
same,glycan array binding signal (z-score),Gal(a1-4)Gal(b1-4)Glc,-0.223
same,glycan array binding signal (z-score),[6],2.45
same,glycan array binding signal (z-score),Gal(b1-3)GlcNAc6S,-0.142
same,glycan array binding signal (z-score),[7],3.83
same,glycan array binding signal (z-score),[8],0.849
same,glycan array binding signal (z-score),[9],4.09
same,glycan array binding signal (z-score),[10],2.67
same,glycan array binding signal (z-score),[11],0.326
same,glycan array binding signal (z-score),[12],-0.048
same,glycan array binding signal (z-score),Gal(b1-4)GlcNAc6P,0.028
same,glycan array binding signal (z-score),Gal6P(b1-4)GlcNAc,-0.613
same,glycan array binding signal (z-score),GalNAc(a1-3)Gal,2.34
same,glycan array binding signal (z-score),GalNAc(b1-3)GlcNAc,0.212
same,glycan array binding signal (z-score),GalNAc6S(b1-4)GlcNAc,2.75
same,glycan array binding signal (z-score),GlcA(b1-6)Gal,0.034
same,glycan array binding signal (z-score),[13],0.01
same,glycan array binding signal (z-score),[14],-0.709
same,glycan array binding signal (z-score),GlcNAc(b1-3)Gal,-0.109
same,glycan array binding signal (z-score),[15],2.84
same,glycan array binding signal (z-score),[16],0.1
same,glycan array binding signal (z-score),[17],-0.181
same,glycan array binding signal (z-score),[18],0.006
same,glycan array binding signal (z-score),[19],-0.506
same,glycan array binding signal (z-score),[20],0.358
same,glycan array binding signal (z-score),[21],-0.208
same,glycan array binding signal (z-score),[22],-0.279
same,glycan array binding signal (z-score),[23],-0.342
same,glycan array binding signal (z-score),[24],0.368
same,glycan array binding signal (z-score),[25],-0.732
same,glycan array binding signal (z-score),[26],19
same,glycan array binding signal (z-score),[27],-0.319
